This is an account of results in PMC5700166.

Holding throughout (assay): protein-binding microarray (PBM); PBM: ~300 nM protein, 6 mM HEPES pH 7.8, 80 mM KCl, 0.5 mM EDTA, 0.5 mM EGTA, 6% glycerol, 35 ng/ul poly-dIdC, 1% milk, 1 h, room temperature; Ap Aiptasia and Nv Nematostella (sea anemones) / Co Capsaspora / Aq Amphimedon (sponge) / Dm Drosophila / Hu human; RHD is the Rel homology domain; high values mean tight binding
Common to all, as to conditions: dsDNA, one strand shown

One experiment has as its target T1, GST-Ap-NF-kB RHD (Exaiptasia pallida (Aiptasia), UniProt A0A913YAJ5 2-422).
T1 sequence: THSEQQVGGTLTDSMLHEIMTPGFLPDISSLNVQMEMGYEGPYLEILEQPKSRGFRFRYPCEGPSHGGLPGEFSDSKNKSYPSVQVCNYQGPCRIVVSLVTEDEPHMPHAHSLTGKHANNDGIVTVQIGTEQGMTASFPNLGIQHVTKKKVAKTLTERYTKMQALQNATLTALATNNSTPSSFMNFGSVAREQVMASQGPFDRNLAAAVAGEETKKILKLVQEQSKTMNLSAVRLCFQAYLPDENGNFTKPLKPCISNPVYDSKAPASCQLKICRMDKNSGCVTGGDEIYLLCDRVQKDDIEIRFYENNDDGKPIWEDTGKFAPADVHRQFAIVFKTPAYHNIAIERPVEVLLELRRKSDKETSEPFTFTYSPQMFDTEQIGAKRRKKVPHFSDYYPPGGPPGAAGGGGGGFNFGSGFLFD

Experiment [1] concerns the target T2, GST-Nv-NF-kB (Cys allele) (Nematostella vectensis, UniProt E5G601 2-411).
T2 sequence: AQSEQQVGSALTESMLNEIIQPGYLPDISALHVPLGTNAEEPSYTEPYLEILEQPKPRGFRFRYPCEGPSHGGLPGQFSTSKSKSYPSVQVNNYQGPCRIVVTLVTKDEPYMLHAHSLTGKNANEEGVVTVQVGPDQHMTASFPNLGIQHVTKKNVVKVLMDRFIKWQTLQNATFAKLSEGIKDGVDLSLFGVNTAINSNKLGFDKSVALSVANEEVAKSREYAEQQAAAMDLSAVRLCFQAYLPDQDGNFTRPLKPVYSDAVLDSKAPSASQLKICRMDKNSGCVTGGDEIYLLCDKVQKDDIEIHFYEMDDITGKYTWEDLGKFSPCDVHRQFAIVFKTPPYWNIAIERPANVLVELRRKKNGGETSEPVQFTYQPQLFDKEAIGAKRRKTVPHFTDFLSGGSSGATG

The target in another experiment is T3, GST-Co-NF-kB (Capsaspora owczarzaki, UniProt F1ARL5 200-546).
T3 sequence: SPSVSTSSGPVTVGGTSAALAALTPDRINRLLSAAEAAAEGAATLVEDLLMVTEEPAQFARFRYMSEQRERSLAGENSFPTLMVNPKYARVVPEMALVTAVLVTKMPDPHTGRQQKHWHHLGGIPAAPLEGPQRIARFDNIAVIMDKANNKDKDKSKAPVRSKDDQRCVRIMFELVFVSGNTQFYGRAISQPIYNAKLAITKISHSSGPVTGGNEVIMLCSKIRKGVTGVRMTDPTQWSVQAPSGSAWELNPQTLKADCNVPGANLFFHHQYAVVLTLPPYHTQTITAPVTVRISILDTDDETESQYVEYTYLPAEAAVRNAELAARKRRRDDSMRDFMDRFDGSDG

The target of another experiment is T4, GST-Dm-Relish (Drosophila melanogaster, UniProt Q94527 99-473).
T4 sequence: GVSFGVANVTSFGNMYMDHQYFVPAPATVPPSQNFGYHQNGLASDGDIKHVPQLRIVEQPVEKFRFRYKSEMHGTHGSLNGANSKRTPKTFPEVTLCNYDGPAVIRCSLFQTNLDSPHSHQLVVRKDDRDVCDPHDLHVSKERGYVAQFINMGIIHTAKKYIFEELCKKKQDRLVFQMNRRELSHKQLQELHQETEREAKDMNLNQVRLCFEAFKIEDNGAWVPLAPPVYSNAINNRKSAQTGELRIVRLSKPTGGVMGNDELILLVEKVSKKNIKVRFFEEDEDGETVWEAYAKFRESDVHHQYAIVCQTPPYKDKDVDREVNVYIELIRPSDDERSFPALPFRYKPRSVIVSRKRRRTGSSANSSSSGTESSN

For a further experiment, the target named is T5, GST-Aq-NF-kB (Amphimedon queenslandica, UniProt A9Y5G7 2-389).
T5 sequence: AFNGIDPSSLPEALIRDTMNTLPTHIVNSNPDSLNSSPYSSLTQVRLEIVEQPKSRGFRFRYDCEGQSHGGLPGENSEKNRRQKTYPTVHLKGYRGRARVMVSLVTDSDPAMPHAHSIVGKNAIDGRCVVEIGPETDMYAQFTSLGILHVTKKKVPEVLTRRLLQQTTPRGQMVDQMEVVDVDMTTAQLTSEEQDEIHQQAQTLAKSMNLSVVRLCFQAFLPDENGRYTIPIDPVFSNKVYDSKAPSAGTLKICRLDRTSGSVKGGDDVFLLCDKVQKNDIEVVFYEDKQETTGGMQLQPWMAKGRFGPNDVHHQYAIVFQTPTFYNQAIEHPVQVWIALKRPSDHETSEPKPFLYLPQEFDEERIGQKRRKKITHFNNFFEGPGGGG

Take “CCGATTAACATCAGGAATTCCCATGATGTTAATCGGGTCTTGATTCGCTTGACGCTGCTG”: the binding signal was 6.4 z-score in the experiment with GST-Ap-NF-kB RHD; 5.88 z-score in experiment [1]; 4.61 z-score with GST-Co-NF-kB; 7.97 z-score in the experiment with GST-Dm-Relish; 7.09 z-score with GST-Aq-NF-kB.
The like results for “CCGATTAACATCAAAACAACCCCTGATGTTAATCGGGTCTTGATTCGCTTGACGCTGCTG” were, in that order, 3.57 z-score, 3.44 z-score, 2.54 z-score, 2.68 z-score and 4.83 z-score.
Take “CCGATTAACATCAGGGAACTTTATGATGTTAATCGGGTCTTGATTCGCTTGACGCTGCTG”: the binding signal is 4.27 z-score in the experiment with GST-Ap-NF-kB RHD; 4.23 z-score in experiment [1]; 2.81 z-score with GST-Co-NF-kB; 4.83 z-score with GST-Dm-Relish; 5.17 z-score with GST-Aq-NF-kB.
Take “CCGATTAACATCAGAATATCCCATGATGTTAATCGGGTCTTGATTCGCTTGACGCTGCTG”: the binding signal in the experiment with GST-Ap-NF-kB RHD came to 2.05 z-score; in experiment [1], 1.17 z-score; with GST-Co-NF-kB, 1.46 z-score; with GST-Dm-Relish, 1.8 z-score; with GST-Aq-NF-kB, 1.86 z-score.
For “CCGATTAACATCAGGATAATCCCTGATGTTAATCGGGTCTTGATTCGCTTGACGCTGCTG”, the binding signal with GST-Ap-NF-kB RHD came out at 4.74 z-score; in experiment [1], 3.01 z-score; in the experiment with GST-Co-NF-kB it was 1.51 z-score; in the experiment with GST-Dm-Relish, 2.88 z-score; in the experiment with GST-Aq-NF-kB it was 5.24 z-score.
Take “CCGATTAACATCAGGGAATACCATGATGTTAATCGGGTCTTGATTCGCTTGACGCTGCTG”: the binding signal was determined as 3.14 z-score with GST-Ap-NF-kB RHD; 2.92 z-score in experiment [1]; 2.08 z-score with GST-Co-NF-kB; 6.8 z-score with GST-Dm-Relish; 4.48 z-score with GST-Aq-NF-kB.
For “CCGATTAACATCAAATATTCCCATGATGTTAATCGGGTCTTGATTCGCTTGACGCTGCTG” the same measures were 4.02 z-score, 4.31 z-score, 3.51 z-score, 2.7 z-score and 3.63 z-score.
For the sequence “CCGATTAACATCAAAAGAATCCCTGATGTTAATCGGGTCTTGATTCGCTTGACGCTGCTG”, the binding signal in the experiment with GST-Ap-NF-kB RHD was 3.44 z-score; in experiment [1], 3.59 z-score; in the experiment with GST-Co-NF-kB, 1.15 z-score; with GST-Dm-Relish, 5.35 z-score; with GST-Aq-NF-kB, 4.69 z-score.
The like results for “CCGATTAACATCACAGTACCCCCTGATGTTAATCGGGTCTTGATTCGCTTGACGCTGCTG” were, in that order, 5.34 z-score, 2.85 z-score, 3.67 z-score, 1.94 z-score and 2.91 z-score.
For “CCGATTAACATCAGGGGGGACAATGATGTTAATCGGGTCTTGATTCGCTTGACGCTGCTG” the same measures were 4.56 z-score, 4.19 z-score, 6.09 z-score, 2.95 z-score and 4.16 z-score.
The like results for “CCGATTAACATCAGGGGATCTACTGATGTTAATCGGGTCTTGATTCGCTTGACGCTGCTG” were, in that order, 5.31 z-score, 4.68 z-score, 1.96 z-score, 9.02 z-score and 5.74 z-score.
Consider “CCGATTAACATCAGGGAATTAACTGATGTTAATCGGGTCTTGATTCGCTTGACGCTGCTG”, for which the binding signal amounted to 2.83 z-score in the experiment with GST-Ap-NF-kB RHD; 4.33 z-score in experiment [1]; 2.63 z-score with GST-Co-NF-kB; 4.07 z-score with GST-Dm-Relish; 5.19 z-score in the experiment with GST-Aq-NF-kB.
For “CCGATTAACATCAGGCTATCCCCTGATGTTAATCGGGTCTTGATTCGCTTGACGCTGCTG” the same measures were 4.44 z-score, 3.67 z-score, 2.18 z-score, 3.3 z-score and 4.81 z-score.
For “CCGATTAACATCATAAGCGGGGATGATGTTAATCGGGTCTTGATTCGCTTGACGCTGCTG” the same measures were 3.32 z-score, 3.81 z-score, 4.81 z-score, 2.26 z-score and 3.7 z-score.
The like results for “CCGATTAACATCAGGGAATTACATGATGTTAATCGGGTCTTGATTCGCTTGACGCTGCTG” were, in that order, 4.01 z-score, 5.15 z-score, 4.3 z-score, 8.99 z-score and 4.92 z-score.
For the sequence “CCGATTAACATCAGGATCTCCCCTGATGTTAATCGGGTCTTGATTCGCTTGACGCTGCTG”, the binding signal in the experiment with GST-Ap-NF-kB RHD turned out to be 7.91 z-score; in experiment [1], 5.49 z-score; with GST-Co-NF-kB, 4.26 z-score; with GST-Dm-Relish, 5.64 z-score; in the experiment with GST-Aq-NF-kB it was 6.38 z-score.
On to “CCGATTAACATCAGGGGAAGGTATGATGTTAATCGGGTCTTGATTCGCTTGACGCTGCTG”, for which the binding signal in the experiment with GST-Ap-NF-kB RHD came out at 3.33 z-score; in experiment [1], 4.71 z-score; with GST-Co-NF-kB it was 5.15 z-score; in the experiment with GST-Dm-Relish, 2.58 z-score; with GST-Aq-NF-kB, 3.96 z-score.
